Unmarked numbers belong to inactive results.

The test system of the assay is Vero E6 infected with SARS-CoV-2. Put plainly: inhibition of SARS-CoV-2 cytopathic effect; higher = more antiviral protection, active = above 15. Conditions: 10000 nM; 48 h.
With `COc1ccc2c(C(=S)N(C)CC(=O)O)cccc2c1C(F)(F)F` [tolrestat], the “inhibition of SARS-CoV-2 cytopathic effect” value (from here on “inhibition”) was -5.09%.
Turning to `NC(=O)c1cccc2cn(-c3ccc([C@@H]4CCCNC4)cc3)nc12` [niraparib], the “inhibition” value is 5.55%.
`N#CN=C(NCCCCCCOc1ccc(Cl)cc1)Nc1ccncc1`: the “inhibition” value is -17.4%.
The value for `Oc1ccc(Cl)c2cccnc12` [cloxyquin] was -0.16%; that for `CS(=O)(=O)N(Cc1ccco1)C[C@@H](O)Cn1c2ccccc2c2ccccc21` was 9.76%; that for `CN=c1nc(-c2ccccc2)n(-c2ccccc2)s1` was -1.43%.
The value for `CCc1cc(-c2[nH]nc(C)c2-c2ccc3c(c2)OCCO3)c(O)cc1O` was -2.59%; that for `CC(=O)Oc1c(C)cc(OCC(O)CNC(C)C)c(C)c1C` (centres undefined) [metipranolol] was -3.06%; that for `O=C1c2ccccc2-n2c1nc1ccccc1c2=O` [tryptanthrin] was 0.39%.
In the case of `Cn1cnnc1Sc1c([N+](=O)[O-])ncn1C` it was 2.84%; in that of `O=C(NCc1ccc(F)cc1)N1CCN2C(=O)OC(c3ccccc3)(c3ccccc3)[C@@H]2C1` (racemic), -6.01%.
Turning to `CCc1cncnc1N1CCN(Cc2nc3cc(C(F)(F)F)ccc3[nH]2)CC1`, the “inhibition” value was -4.66%.
The value for `COc1ccc(CCN)cc1OC` [homoveratrylamine] was 11.1%.
Consider `COc1nccnc1NS(=O)(=O)c1ccc(N)cc1` [sulfametopyrazine], for which the “inhibition” value was -0.68%.
Regarding `CN(C)C(=O)C(=O)c1cn(C)c2cc(Cl)c(C(=O)N3CCC(Cc4ccc(F)cc4)CC3)cc12`, the “inhibition” value is 6.33%.
The value for `CC#C[C@]1(O)CC[C@H]2[C@@H]3CCC4=CC(=O)CCC4=C3[C@@H](c3ccc(N(C)C)cc3)C[C@@]21C` [mifepristone] was 8.14%; that for `CCCc1c(OCCCCc2nnn[nH]2)ccc(C(C)=O)c1O` [tomelukast] was -6.02%; that for `C[C@H](O)[C@H](O)[C@H]1CNc2nc(N)[nH]c(=O)c2N1` [sapropterin] was -1.44%.
The value for `Cc1cc(C)n(-c2cccc([C@H](CC(=O)O)CN3CC[C@@H](CCc4ccc5c(n4)NCCC5)C3)c2)n1` [integrin-antagonist-1] was -0.92%; that for `CCCNCCc1ccc(NS(=O)(=O)c2ccc(OC(F)(F)F)cc2)cc1` was -4.37%; that for `CCc1nc(-c2cccc(C)c2)c(-c2ccnc(NC(=O)c3ccccc3)c2)s1` was -4.97%.
The value for `CC(C)(C)CC(=O)Nc1c(F)cc(C(=O)/N=c2\sccn2COP(=O)(O)O)cc1F` was 2.91%.
In the case of `CC[N+](CC)(CC(=O)Nc1c(C)cccc1C)Cc1ccccc1` [denatonium-benzoate], the “inhibition” value is -0.4%.
Regarding `CNCc1ccc(C)c(NC(=O)c2ccc(Nc3nc(-c4ccccc4)c4ccccc4n3)cc2)c1`, the “inhibition” value is 61.3% (active).
The value for `CC(CCc1ccccc1)NCC(O)c1ccc(O)c(C(N)=O)c1` (centres undefined) [labetalol] was -2.41%; that for `CC(C)c1cc(C(C)C)c(CC(=O)NS(=O)(=O)Oc2c(C(C)C)cccc2C(C)C)c(C(C)C)c1` [avasimibe] was -1.52%.
The value for `CC(C)(C)NCC(O)c1cc(Cl)c(N)c(Cl)c1` (centres undefined) [clenbuterol] was -2.77%; that for `O=C(O)c1ccc(N2C(=O)/C(=C/c3ccc(-c4ccc([N+](=O)[O-])cc4)o3)C=C2c2ccccc2)cc1` was -0.18%.
On to `CCc1cnn2c(NCc3ccc[n+]([O-])c3)cc(N3CCCC[C@H]3CCO)nc12` [dinaciclib], for which the “inhibition” value was -8.75%.
In the case of `CC(C)[C@H]1C(=O)N[C@@H](CCCNC(=N)N)C(=O)NCC(=O)N[C@@H](CC(=O)O)C(=O)N[C@H](Cc2ccccc2)C(=O)N1C` [cilengitide] it was -12.6%.
The value for `N[C@@H](Cc1ccc(Cl)cc1)C(=O)O` (racemic) [fenclonine-(+/-)] was 3%; that for `CC1=C(C(=O)O)N2C(=O)[C@@H](NC(=O)[C@H](N)c3ccccc3)[C@H]2SC1` [cephalexin] was -3.66%; that for `CCOC(CN1CCN(CC(C)C(=O)c2ccccc2)CC1)c1ccccc1` (centres undefined) [eprazinone] was 0.89%.
For the compound `O=C(c1ccc(F)cc1)N1CCC[C@H](c2nc(-c3ccc(F)cc3)no2)C1`, the “inhibition” value is 2.44%.
The value for `O=C(NCCN1CCOCC1)c1ccc(Cl)cc1` [moclobemide] was -0.2%.
The value for `C[C@H](N[C@@H](CCc1ccccc1)C(=O)O)C(=O)N1CCC[C@H]1C(=O)O` [enalaprilat] was 2.39%; that for `CCN(CC)CCOc1ccccc1C(=O)CCc1ccccc1` [etafenone] was -3.07%; that for `COc1ccc(Cl)c(Nc2nc3ccccc3nc2NS(=O)(=O)c2cccc(NC(=O)C(C)(C)N)c2)c1` [pilaralisib] was -1.82%.
With `COc1ccc2c(c1)[C@]13CCCC[C@@H]1[C@H](C2)N(C)CC3` [dextromethorphan], the “inhibition” value was -0.1%.

(Values after the supplement of paper PMC13380429.)
